The source of these data is PubChem BioAssay (Tox21).

Experiment [1] is described as follows: qHTS assay to identify small molecule antagonists of the estrogen related receptor (ERR) signaling pathway from Tox21 library (AID 1224848). Also: nearly all actives have a fitted effect of over 50% in size. Also: potency is read from the fitted curve at half-maximal effect. The essentials: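 Cells: ERR line, 2,000/well; 6 h preincubation 37 C/5% CO2. Cpd in DMSO via pin tool; 18 h, 37 C. ONE-Glo, 30 min RT, luminescence.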
Experiment [2] can be described thus: qHTS assay to identify small molecule agonists of the estrogen related receptor (ERR) signaling pathway from Tox21 library (AID 1224849; calls by dose curve; also: nearly all actives have a fitted effect of over 15% in size). As to conditions: ERR reporter cell line, ONE-Glo luciferase, 18 h; at 92.4 µM (top of the series) unless noted. The procedure, abridged:
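Screening used an NTP-provided ERR luciferase cell line. Compounds in DMSO were added 6 h after seeding and left 18 h at 37 C before a 30 min ONE-Glo step and luminescence reading.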

Experiment [3] in a line: qHTS RealTime-Glo MT Cell Viability Assay in HepG2 cells - 24 hour (AID 1224867). Also: nearly all actives have a fitted effect of over 50% in size. Also: potency is read from the fitted curve at half-maximal effect. The essentials: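 Luminescence read-out: viable HepG2 cells reduce a prosubstrate to a NanoLuc substrate, giving a signal proportional to live cell number. Reads taken at 0, 8, 16, 24, 32 and 40 h of compound exposure at 37 C.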
On the technique in general: In qHTS, concentration-response curves come from the screen itself.

Experiment [4] can be described thus: A CellTox Green Cytotoxicity Assay to monitor cytotoxicity in HEK293 cells - 0 hour (AID 1224869). Also: nearly all actives have a fitted effect of over 50% in size. Also: potency is read from the fitted curve at half-maximal effect. The essentials:
(§1)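 Fluorescence intensity, read at 0, 8, 16, 24, 32 and 40 h of compound treatment, reflected dye binding to DNA of dead HEK293 cells; compounds (23 nL, DMSO) were added 5 h after plating cells with reagent.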

The nature of experiment [5]: qHTS RealTime-Glo MT Cell Viability Assay in HepG2 cells - 40 hour (AID 1224870). Also: nearly all actives have a fitted effect of over 50% in size. Also: potency is read from the fitted curve at half-maximal effect. The procedure, abridged:
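HepG2 cells mixed with RealTime-Glo MT reagents (NanoLuc plus cell-permeant prosubstrate) were seeded at 600 cells/well, incubated 5 h at 37 C/5% CO2, then pinned with compounds in DMSO; nonlytic luminescence tracked viability during 40 h treatment.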

A short description of experiment [6]: qHTS RealTime-Glo MT Cell Viability Assay in HEK293 cells - 32 hour (AID 1224868). Also: nearly all actives have a fitted effect of over 50% in size. Also: potency is read from the fitted curve at half-maximal effect. The procedure, abridged:
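Nonlytic real-time viability readout: viable cells convert prosubstrate to NanoLuc substrate, giving luminescence proportional to live cell number. HEK293, 600 cells/well, compound added after 5 h, continuous culture at 37 C.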

The nature of experiment [7]: A CellTox Green Cytotoxicity Assay to monitor cytotoxicity in HEK293 cells - 40 hour (AID 1224871). Also: nearly all actives have a fitted effect of over 45% in size. Also: potency is read from the fitted curve at half-maximal effect. The procedure, abridged: as §1

Where “and” joins values, the source holds several entries; their conditions need not be identical. Equal values may be shown once. Values without a mark were called inactive. Results filed as inconclusive are left out. Calls of active or inactive are those of the source. Unless noted, calls follow the shape of the dose curve; as a rule, active = well fitted curve in the direction sought with a large enough effect in the repeat runs; inconclusive = weak or mixed curves; inactive = no such curve, though single readings can be large; an effect the other way counts as inactive or inconclusive.
% is scaled to controls: 0 for no effect and ±100 for the full control effect.

As for `CN(Cc1cc(Br)cc(Br)c1N)C1CCCCC1`, the Potency entry in experiment [1], in experiment [3], in experiment [4] and in experiment [5] was “inactive” throughout. Further, in experiment [2], the activity change, positive = activation is -11.1% [at 42.5 µM].

For the compound `COC(=O)[C@]1(C)CCC[C@@]2(C)[C@H]1CC=C1C=C(C(C)C)CC[C@@H]12`, the activity change, positive = activation in experiment [2] is -22.1%. Besides, the Potency result in experiment [3], in experiment [6] and in experiment [5] was “inactive” each time. The Potency is 24.5 µM (active) in experiment [4] and 38.9 µM (active) in experiment [7].

Take `Nc1cc(Cl)c([N+](=O)[O-])cc1O`: the Potency result in experiment [1], in experiment [3], in experiment [4], in experiment [5] and in experiment [7] was “inactive” throughout. Further, in experiment [2], the activity change, positive = activation is -13.4%.

`C=CC(=O)OCCOCC(CC)(COCCOC(=O)C=C)COCCOC(=O)C=C`: the Potency was 25.3 µM (active) in experiment [1]; 25.6 µM (active) in experiment [3]; 16.1 µM (active) in experiment [6]; 32.2 µM (active) in experiment [5]; 14.4 µM (active) in experiment [7]. Further, the activity change, positive = activation in experiment [2] is -76.5%. The Potency result in experiment [4] was “inactive”.

For `CN(C)c1ccc(N=Nc2ccccc2C(=O)O)cc1`, the Potency entry in experiment [6] and in experiment [4] was “inactive” in each case.

For `O=C(NO)c1ccccc1`, the Potency in experiment [1] was 23.2 µM (active). Moreover, in experiment [2], the activity change, positive = activation was -48.5%. In addition, the Potency entry in experiment [3], in experiment [4] and in experiment [5] was “inactive” in each case.

Turning to `Clc1ccc(C(Cn2ccnc2)OCc2c(Cl)cccc2Cl)c(Cl)c1` (configuration not stated), the Potency in experiment [1] is 26.6 µM (active); in experiment [6], 16.9 µM (active). For the same compound, in experiment [2], the activity change, positive = activation was -58.8% [at 42.5 µM]. In addition, the Potency result in experiment [4] and in experiment [5] was “inactive” throughout.

In the case of `CC(=O)OC(OC(C)=O)c1ccc([N+](=O)[O-])o1`, the activity change, positive = activation in experiment [2] is -81.4%. Moreover, the Potency in experiment [6] was 44.4 µM (active); in experiment [7], 49.8 µM (active). For the same compound, in experiment [4], the Potency entry is “inactive”.

On to `Nc1ccc2cc3ccc(N)cc3nc2c1`, for which the Potency in experiment [4] is 38.9 µM (active) and 21.3 µM (active); in experiment [5], 9.52 µM (active); in experiment [7], 43.6 µM (active) and 21.3 µM (active).

As for `NC1(c2ccc(-c3nc4ccn5c(=O)[nH]nc5c4cc3-c3ccccc3)cc2)CCC1`, the Potency was 3.35 µM (active) in experiment [1] and 23.9 µM (active) in experiment [3]. Besides, in experiment [2], the activity change, positive = activation is -52.3% [at 42.5 µM]. For the same compound, in experiment [4], the Potency result was “inactive”.

On to `CC=O`, for which the Potency is 51.3 µM (active) in experiment [3], 0.575 µM (active) in experiment [6], 32.3 µM (active) in experiment [5] and 51.3 µM (active) in experiment [7]. Further, in experiment [4], the Potency result was “inactive”.
